Shown are actives, neighbours in structure and some others; about 0.9% of the full set was active somewhere.
RXFP1 ag = qHTS Assay for Agonists of the Relaxin Receptor RXFP1 | Potency, µM (doses to about 57.5 µM), without a hit: at the top dose activation, most hits filed as activators | HEK293T-RXFP1 cAMP TR-FRET, 30 min; response scale: percent of porcine relaxin response, buffer zero | AID 2676, 2010 | 370,000 tested, 0.3% active | Relaxin receptor 1 (Homo sapiens), Q9HBX9; active means well fitted activation curve with a large enough effect; inconclusive means small, poorly fitted or top-dose-only effect; further: potency means the concentration at half of the fitted maximal effect; on the % scale 0 is the no-effect control and ±100 the full control effect; nearly all actives have a fitted effect of over 60% in size
Target sequence (Q9HBX9 whole entry, looked up): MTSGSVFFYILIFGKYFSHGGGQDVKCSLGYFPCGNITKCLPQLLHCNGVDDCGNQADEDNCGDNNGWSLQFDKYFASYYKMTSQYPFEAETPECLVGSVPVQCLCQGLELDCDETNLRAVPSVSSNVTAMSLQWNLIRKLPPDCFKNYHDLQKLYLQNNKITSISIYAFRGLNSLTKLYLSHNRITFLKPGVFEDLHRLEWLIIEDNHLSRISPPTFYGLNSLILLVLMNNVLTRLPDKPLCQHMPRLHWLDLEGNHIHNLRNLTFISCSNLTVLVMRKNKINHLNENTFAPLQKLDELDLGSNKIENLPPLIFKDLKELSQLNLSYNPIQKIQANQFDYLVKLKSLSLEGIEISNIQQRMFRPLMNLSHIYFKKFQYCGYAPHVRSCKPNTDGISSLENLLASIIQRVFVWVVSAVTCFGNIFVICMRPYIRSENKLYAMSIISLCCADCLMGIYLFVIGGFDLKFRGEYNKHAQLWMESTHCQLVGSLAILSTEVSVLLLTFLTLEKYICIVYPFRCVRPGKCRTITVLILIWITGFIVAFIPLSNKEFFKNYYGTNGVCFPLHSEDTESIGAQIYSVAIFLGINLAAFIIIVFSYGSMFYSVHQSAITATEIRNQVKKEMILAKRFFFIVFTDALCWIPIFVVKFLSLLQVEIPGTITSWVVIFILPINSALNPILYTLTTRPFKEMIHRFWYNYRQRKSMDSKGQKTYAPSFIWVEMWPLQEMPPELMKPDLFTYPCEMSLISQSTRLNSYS
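Agonist response is measured as cAMP accumulation in an RXFP1-transfected HEK293T line under PDE4 inhibition. Values are scaled between buffer-only and 29 nM porcine relaxin, and EC50s come from standard Hill equation fits.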
gsp antag = qHTS for Antagonists of gsp, the Etiologic Mutation Responsible for Fibrous Dysplasia/McCune-Albright Syndrome: qHTS; Potency, µM (series often up to 76.9 µM), for inactives: top-dose activity change, negative = inhibition, usual class: inhibitors; 340,000 tested, 0.4% active; gsp-mutant cells, cAMP HTRF, 30 min; AID 624288, 2012; calls by dose curve; cell line not stated here;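 further: intracellular cAMP measured with PDE inhibitor Ro 20-1724 present during compound exposure; potency means the concentration at half of the fitted maximal effect; on the % scale 0 is the no-effect control and ±100 the full control effect; nearly all actives have a fitted effect of over 65% in size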
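Measurement of cellular cAMP by homogeneous time-resolved fluorescence following a 30 min compound exposure at 37C. The PDE inhibitor […] was present throughout; the assay buffer was DPBS with 0.05% BSA and 0.005% Tween 20.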
gsp ag = qHTS for Agonist of gsp, the Etiologic Mutation Responsible for Fibrous Dysplasia/McCune-Albright Syndrome: qHTS; 340,000 tested, 0.13% active; Potency, µM (series often up to 76.9 µM), for inactives: at the top dose activation (cAMP increase), hits mostly activators; AID 624287, 2012; gsp mutant cells, cAMP HTRF, 30 min; active means well fitted activation curve with a large enough effect; inconclusive means small, poorly fitted or top-dose-only effect, or another doubt; inactive means no such curve, though single readings can be large or run the other way; cell line not stated here;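 further: phosphodiesterase inhibitor Ro 20-1724 added with compounds to block cAMP breakdown; potency means the concentration at half of the fitted maximal effect; nearly all actives have a fitted effect of over 60% in size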
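Cells stably selected in G418 were plated at 2000/well, grown 16-24 hr, then given compounds in DMSO with the PDE inhibitor […] (300 uM solution added) for 30 min at 37C; cAMP was read by HTRF.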
RXFP1 antagonist = qHTS Assay for Antagonists of the Relaxin Receptor RXFP1; HEK293-RXFP1, relaxin-stimulated cAMP HTRF, 30 min; active compounds read low; activity change, negative = inhibition, % at 57.5 µM; 350,000 tested, 0.59% active; Relaxin receptor 1 (Homo sapiens), Q9HBX9;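 active means activity change of -60% or lower, but not beyond a set lower limit; inconclusive means change between -60% and -40%, or beyond the set limit; inactive means change above -40%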; further: on the % scale 0 is the no-effect control and ±100 the full control effect
* marks the source's active call; other numbers are inactive results; ? = inconclusive; / = not tested or not shown; ! = not confirmed by another sample; [ ] = remark or other dose.

SMILES	RXFP1 ag	gsp antag	gsp ag	RXFP1 antagonist
O=C(Nc1ccccc1)Nc1cccc(C(F)(F)F)c1	-0.9%	-6.7%	17.1%[15.4 µM]	1.1
Cc1ccc(Cl)cc1N(C)C(=O)c1cnc(N2CCOCC2)c2ccccc12	-0.2%	/	/	-9.0
CC(=O)Nc1ccc(NC(=O)C2CCC(N3C(=O)C4C5C=CC(C6CC56)C4C3=O)CC2)cc1 (configuration not stated)	0.0%	8.1%	24.1%	2.4
CCOc1cccc(CNc2ccc(O)cc2)c1OCc1ccc(Cl)cc1Cl	0.7%	?	4.0%	?
CCOC(=O)Cc1csc(NC(=O)COc2ccccc2)n1	2.0%	6.3%	?	3.2
N#Cc1nc(COc2ccccc2)oc1NCCN1CCOCC1	1.4%	-7.3%	-6.4%[15.4 µM]	-17.7
CCCCc1nc2cc(C(=O)NCc3nccn3CC)ccc2o1	-1.4%	-5.8%	-20.8%	4.7
COc1ccc(-c2nc3scc(CCNS(=O)(=O)c4ccc(F)cc4C)n3n2)cc1	3.2%	/	/	-26.3
COc1ccc(C(C)=O)cc1CSc1nnc(Nc2ccccc2C)s1	-0.2%	11.2µM*	-46.3%	/
COc1cc(C2C(C(C)=O)=C(O)C(=O)N2CCN2CCOCC2)ccc1O (configuration not stated)	1.0%	3.7%	?	1.5
COc1ccc(CC(=O)Nc2ccc(S(=O)(=O)Nc3onc(C)c3C)cc2)cc1OC	-0.3%	2.1%	-6.6%	-113.1*
O=C(O)c1ccccc1NC(=O)c1cc2ccccc2oc1=O	3.8%	31.6µM*	?	-13.9
OCCN1CCN(C(=S)Nc2cccc(C(F)(F)F)c2)CC1	1.2%	6.9%	3.0%	-68.5*!
CCOc1ncccc1C(=O)OC(C)C(=O)NC(=O)NC1CCCCC1 (configuration not stated)	-1.5%	6.9%	6.31µM*	-14.4
COc1cccc(CN2C(=O)C(C)N(C(=O)c3c(F)cccc3F)c3ccccc32)c1 (configuration not stated)	2.6%	35.5µM*	-19.0%	-2.7
O=C1C=CC2(O[C@H](c3ccccc3)[C@@H](c3ccccc3)O2)[C@H](Sc2ccccc2O)C1	/	-12.7%	-7.5%	-98.5*
O=C(Nc1nc2cc3c(cc2s1)OCCO3)C1CCCCC1	0.0%	-7.0%	?	-68.1*
COc1ccc(-c2nn(-c3ccccc3)cc2/C=C2/SC(=S)N(CCC(=O)O)C2=O)cc1	0.5%	31.6µM*	-5.1%[15.4 µM]	-6.0
COc1cc(/C=N/N2CCN(c3ccccc3)CC2)cc(OC)c1OC(C)=O	-0.5%	31.6µM*	-9.5%	-1.0
COc1ccc(/C=C2/C(=O)N(c3ccccc3)N=C2C)cc1	/	-5.3%	-5.1%	-60.6*
O=C(CCCn1c2ccccc2c(=O)c2ccccc21)Nc1cccc(Cl)c1	9.2%	/	/	-14.1
COc1cnn(-c2ccc(C)cc2)c(=O)c1SCc1ccccc1	-13.0%	31.6µM*	?	-6.0
COC(=O)COc1ccc(NS(=O)(=O)c2cccc([N+](=O)[O-])c2)cc1	0.9%	?	-3.3%[15.4 µM]	-65.8*
Cc1ccc(C)c(CN2C(=O)c3ccccc3S(=O)(=O)c3ccc(C(=O)N4CCOCC4)cc32)c1	1.0%	/	/	-2.2
C(=N\Nc1nc2ccccc2[nH]1)/c1c[nH]c2ccccc12	0.0%	39.8µM*	4.2%[15.4 µM]	-25.5
SMILES	RXFP1 ag	gsp antag	gsp ag	RXFP1 antagonist
O=C(N/N=C/c1c[nH]c2c1ccc1ccccc12)c1ccc([N+](=O)[O-])cc1	-1.9%	-6.6%	-2.4%[15.4 µM]	-68.3*
COc1ccccc1OCC(=O)N(Cc1cccs1)C1CCS(=O)(=O)C1 (configuration not stated)	0.4%	/	/	-13.8
COC(=O)c1ccc(C(=O)OC)c(NC(=O)c2c(-c3ccccc3)noc2C)c1	13.6%	/	/	/
O=C(Nc1ccccc1C(F)(F)F)c1noc2c1CCCC2	4.8%	/	/	-4.1
CCC(Oc1ccc(F)cc1)C(=O)Nc1nc2c(s1)CCCC2 (configuration not stated)	1.5%	/	/	-117.1*
CN(C)CC(CCC(CN(C)C)C(=O)c1ccccc1)C(=O)c1ccccc1 (configuration not stated)	1.1%	27.2%	-1.4%[15.4 µM]	-76.3*
CC1(C)N=C(N)N=C(N)N1CCCCc1ccccc1	/	-11.0%	14.1µM*	-5.7
CCCCC/C(C=O)=C\c1ccccc1	/	/	/	8.1
CN(c1ccccc1)c1nc(N)c([N+](=O)[O-])c(Nc2ccccc2)n1	6.0%	5.2%	-13.2%	-20.8
CCOc1ccccc1NC(=O)c1c(C)cc(C)nc1SCC(=O)c1cccc(OC)c1	-2.6%	/	/	1.3
COc1ccc(NC(=O)CCc2nnc3n(CC(C)C)c(=O)c4ccccc4n23)cc1	1.6%	/	/	2.8
COCCc1ccc(OCC2CO2)cc1 (configuration not stated)	/	/	/	5.3
N#C/C(=C\Nc1ccccc1O)c1nc2ccccc2o1	4.6%	50.1µM*	-5.7%	?
CC(=O)c1cccc(NC(=O)c2cccn2-c2nnc(N3CCCCC3)s2)c1	-0.4%	/	/	-21.2
Cc1ccc(CNC(=O)CSc2ncc3c(n2)-c2ccc(Cl)cc2N(Cc2ccccc2)S3(=O)=O)cc1	28.2µM*	/	/	/
Cc1ccc(C)c(/C=C/C(=O)c2ccccc(=O)c2O)c1	-0.8%	-21.0%	-10.9%	?
Cc1ccc(C(C)C)c(OCc2ccc(C(=O)N/N=C/c3ccc(O)cc3O)cc2)c1	0.0%	2.7%	-4.0%	-15.0
CCN(Cc1ccc2c(c1)OCO2)C(=O)CSc1nc(C)nc2sc(C)c(C)c12	1.9%	39.8µM*	0.7%	6.4
CN(C)CCN1CCN(c2cccc(Cl)c2)C1=O	/	/	/	8.5
COc1cccc(C(=O)Nc2ccccc2N2CCN(C(=O)c3ccccc3)CC2)c1	/	25.1µM*	5.5%	-7.9
O=C(CSc1ccc(-c2ccco2)nn1)NCc1ccccc1Cl	18.0%	17.3%	11.2µM*	/
CCOC(=O)CN(Cc1ccccc1)C(C(=O)NC1CCCCC1)c1ccccc1 (configuration not stated)	-0.4%	/	/	-16.5
COCCCNCCOCCOc1ccc(Cl)cc1C(C)(C)C	0.6%	28.8%	-11.2%	-64.1*
Nc1c(O)ccc2c1C(=O)c1ccccc1C2=O	-8.1%	25.1µM*	-4.0%	-79.6*
Cc1ccc(C(C2C(=O)CC(C)(C)CC2=O)C2C(=O)CC(C)(C)CC2=O)s1	-2.1%	-12.8%	-28.6%	-67.6*
Cc1cc(C)n(-c2cc(C(C)(C)C)nc3c(-c4ccc(Cl)cc4)cnn23)n1	0.3%	-5.5%	-49.2%	-10.3

High-throughput results (PubChem BioAssay)
